About 10 (0.01%) of roughly 89,000 compounds were called active. About 10% were inconclusive and are not listed. No stated cut-off is given here; in the data, active means activity change below about -37% (passing the limit was not always enough); inconclusive means no clear call, values can overlap the other calls; tested in A549 cells. The list is a sample of the results.
Test: Vaccinia orthopox stage-specific inhibition, primary screen, cell-based, single point (AID 1053133)
Settings: Vaccinia-infected cells, mCherry/Venus stage reporter fluorescence, stronger effect = lower value, concentration not given here; activity change (Venus): measured here: Venus reporter, other viral stage

Row | Structure (SMILES) | activity change (Venus) [%] | activity change (mCherry)
1 | N#Cc1cccc(-c2ccc([C@H]3[C@@H](CO)N[C@@H]3CNC(=O)C3CCC3)cc2)c1 | -1.58 | -4.87% (inactive)
2 | COc1ccc2c3c(n(C)c2c1)[C@H](CO)N(CC1CCCCC1)CC31CCN(Cc2nccs2)CC1 | -17.6 | -20.4% (inactive)
3 | C/C=C/c1ccccc1[C@H]1[C@@H](C#N)N(C(=O)Cc2ccccn2)[C@@H]1CO | -12.5 | -21.2% (inactive)
4 | CCNC(=O)[C@H]1[C@H](CO)[C@H]2Cn3c(cccc3=O)[C@@H]1N2Cc1cc(F)ccc1F | 15.1 | 12.8% (inactive)
5 | O=C(C[C@@H]1CC[C@@H]2[C@H](COC[C@H](O)CN2C(=O)c2ccc3c(c2)OCO3)O1)NC1CCCC1 | 4.69 | 7.59% (inactive)
6 | C[C@@H]1CCCCO[C@H](CN(C)S(=O)(=O)c2ccc(Cl)cc2)[C@H](C)CN([C@@H](C)CO)C(=O)c2cc(NS(=O)(=O)c3cn(C)cn3)ccc2O1 | 3.71 | 0.869% (inactive)
7 | CNC(=O)C[C@@H]1CC[C@@H]2[C@H](COC[C@H](O)CN2Cc2ccc(C(F)(F)F)cc2)O1 | 3.54 | 4.2% (inactive)
8 | Cc1noc(C)c1S(=O)(=O)N(C)C[C@@H]1OCCCC[C@@H](C)Oc2ccc(NC(=O)Nc3ccccc3)cc2C(=O)N([C@H](C)CO)C[C@@H]1C | 5.28 | 12.8% (inactive)
9 | CC=Cc1ccc2n(c1=O)C[C@@H]1[C@@H](CO)[C@H](C(=O)NCc3cccc(OC)c3)N[C@H]21 (mixture of isomers) | 12.7 | 3.42% (inactive)
10 | C/C=C/c1cnc2c(c1)C(=O)N([C@H](C)CO)C[C@H](C)[C@@H](CN(C)S(=O)(=O)c1ccccc1F)O2 | -1.53 | -5.68% (inactive)
11 | COCC(=O)Nc1ccc2c(c1)C(=O)N(C)C[C@H](OC)[C@@H](C)CN(CCc1ccccc1)[C@@H](C)CO2 | -0.0268 | -4.99% (inactive)
12 | O=C(C[C@@H]1C[C@@H]2c3cc(NC(=O)Nc4ccccc4F)ccc3O[C@@H]2[C@H](CO)O1)NCCc1ccccc1 | 7.27 | 9.1% (inactive)
13 | CCCC(=O)N1CC2(C1)CN(C(=O)Nc1cccc(F)c1)[C@@H](CO)c1c2c2ccc(OC)cc2n1C | -2.53 | 2.16% (inactive)
14 | COCC(=O)Nc1ccc2c(c1)C(=O)N(C)[C@@H]1CC[C@H](CC(=O)NCC3CC3)O[C@@H]1CO2 | 8.99 | 16% (inactive)
15 | COc1ccc2c3c([nH]c2c1)[C@@H](CO)N(C(=O)Cc1ccccc1)CC31CCN(C)CC1 | -13.2 | -7.54% (inactive)
16 | C[C@H](CO)N1C[C@H](C)[C@H](CN(C)C(=O)C2CCOCC2)Oc2ncc(-c3ccccc3F)cc2C1=O | 6.04 | 8.11% (inactive)
17 | CO[C@H]1CN(C)C(=O)c2cc(NC(=O)C3CCC3)ccc2OC[C@H](C)N(CC2CCCCC2)C[C@@H]1C | 3.14 | -9.01% (inactive)
18 | COc1ccc2c3c(n(C)c2c1)[C@H](CO)N(C)CC31CCN(C(=O)Nc2cccc(F)c2)CC1 | -8.96 | -16.1% (inactive)
19 | CC(C)NC(=O)N1CC(=O)N2[C@@H](CO)[C@H](c3ccc(C#CCN(C)C)cc3)[C@@H]2C1 | 7.94 | 9.18% (inactive)

Row | Structure (SMILES) | activity change (Venus) [%] | activity change (mCherry)
20 | O=C(C[C@H]1C[C@H]2c3cc(NC(=O)Nc4ccc(C(F)(F)F)cc4)ccc3O[C@H]2[C@@H](CO)O1)NCCc1ccccc1 | 9.77 | 6.8% (inactive)
21 | O=C(Nc1ccccc1)N1C[C@@H]2[C@H](c3ccccc31)[C@H](CO)N2C(=O)c1ccccn1 | 5.62 | 10.2% (inactive)
22 | Cc1ccc(S(=O)(=O)N(C)C[C@@H]2Oc3ccc(NS(=O)(=O)c4ccc(F)cc4)cc3CC(=O)N([C@@H](C)CO)C[C@H]2C)cc1 | -2.68 | 2.93% (inactive)
23 | COc1ccccc1NC(=O)N[C@H]1CC[C@H](CCn2cc(-c3cccnc3)nn2)O[C@@H]1CO | 7.22 | -4.31% (inactive)
24 | COc1ccc(-c2cn(CC[C@@H]3CC[C@@H](NC(=O)CCN4CCCCC4)[C@@H](CO)O3)nn2)cc1 | 11.2 | 5.57% (inactive)
25 | O=C(Cc1ccccn1)N[C@@H]1CC[C@H](CCn2cc(-c3ccc(F)cc3)nn2)O[C@@H]1CO | -0.00768 | 11% (inactive)
26 | Cc1ccc(S(=O)(=O)N[C@@H]2CC[C@@H](CCn3cc(C(C)C)nn3)O[C@H]2CO)cc1 | 2.74 | -0.697% (inactive)
27 | COc1ccc2c3c(n(C)c2c1)[C@H](CO)N(C(=O)c1ccc(F)cc1)CC31CCN(C(C)=O)CC1 | 7.75 | 25% (inactive)
28 | COC(=O)C[C@@H]1CC[C@@H]2[C@H](COc3ccc(NC(=O)Nc4cccc(F)c4)cc3C(=O)N2C)O1 | 6.13 | 6.13% (inactive)
29 | CCNC(=O)[C@@H]1[C@@H](CO)[C@@H]2Cn3c(ccc(C4=CCCCC4)c3=O)[C@@H]2N1Cc1ccccc1F | -3.86 | 2.73% (inactive)
30 | O=C(Nc1cc(F)ccc1F)N[C@H]1CC[C@H](CCn2cc(C3CCCC3)nn2)O[C@@H]1CO | -13.1 | -6.78% (inactive)
31 | C[C@H]1CN([C@@H](C)CO)C(=O)c2cc(C3=CCCC3)cnc2O[C@H]1CN(C)C(=O)Nc1ccc(F)cc1 | 6.92 | 7.38% (inactive)
32 | C[C@@H]1CN([C@@H](C)CO)C(=O)c2cc(NC(=O)C3CCCCC3)ccc2O[C@@H](C)CCCCO[C@H]1CN(C)C(=O)Nc1ccc2c(c1)OCO2 | 1.19 | 1.01% (inactive)
33 | CC(C)NC(=O)N1[C@H](C(=O)N2CCc3ccccc3C2)[C@@H](CO)[C@@H]2Cn3c(cccc3=O)[C@@H]21 | 7.39 | 13.3% (inactive)
34 | CCN1[C@@H]2Cn3c(ccc(C4=CCCCC4)c3=O)[C@H]1[C@@H](C(=O)N1CCCCC1)[C@@H]2CO | -4.76 | -0.187% (inactive)
35 | C[C@H]1CN([C@@H](C)CO)C(=O)c2cc(/C=C/c3ccccc3)cnc2O[C@@H]1CN(C)C(=O)NC1CCCCC1 | -19.2 | -26.2% (inactive)
36 | CS(=O)(=O)N1CC(=O)N2[C@@H](CO)[C@@H](c3ccc(C#CCC4CCCC4)cc3)[C@@H]2C1 | -6.84 | -14.6% (inactive)
37 | COc1ccc(CN2[C@@H](CO)[C@@H]3c4ccccc4N(C(=O)Nc4ccccc4)C[C@@H]32)cc1 | -11.3 | -12.7% (inactive)

From PubChem BioAssay AID1053133 (Broad Institute, 2014)
